Source: PubChem BioAssay (NCATS)
Where “and” joins values, the source holds several entries; their conditions need not be identical. Equal values may be shown once. A number with no mark means an inactive call. Inconclusive results are not listed. Entries that show only a call come without a potency. Calls of active or inactive are those of the source. Unless noted, the call rests on the fitted dose curve; in most records, active means well fitted curve in the direction sought with a large enough effect; inconclusive means small, poorly fitted or top-dose-only effect, or another doubt; inactive means no such curve, though single readings can be large; an effect the other way counts as inactive or inconclusive.

Tests used:
[1] = Cell Viability - BJ (AID 421; calls by dose curve;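 further: potency means the concentration at half of the fitted maximal effect; cells exposed to compound for 40 hours at 37 °C before readout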); conditions: BJ fibroblast viability, qHTS
How it was run: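 Normal human BJ foreskin fibroblasts, 1500/well in complete medium, treated 40 hr at 37 °C. Cellular ATP by CellTiter-Glo luminescence; normalized to DMSO and 100 uM tamoxifen, AC50 from Hill fit.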

[2] = Cell Viability - HepG2 (AID 433; calls by dose curve;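 further: potency means the concentration at half of the fitted maximal effect; cells exposed to compound for 40 hours; potency for ATP loss meaning cytotoxicity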); conditions: qHTS
How it was run: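 ATP luminescence (CellTiter-Glo) after 40 h compound exposure, 37 °C, HepG2, 1500 cells/well, complete medium. Normalized: DMSO = basal, 100 uM tamoxifen = 100% inhibition. AC50 via standard Hill equation.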

[3] = Cellular Toxicity (caspase-3) MRC-5 (AID 659); conditions: MRC-5 cells, luminescence, normalized: DMSO 0%, 10 µM staurosporine 100%; series mostly up to 91.7 µM
How it was run: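 Luminescent Caspase-Glo 3/7 read-out (1 h, room temperature) after a 16 h, 37 °C compound exposure of MRC-5 lung fibroblasts at 1500 cells/well. Concentration-response AC50 from Hill equation; 0% DMSO, 100% 10 uM staurosporine.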

[4] = Cellular Toxicity (caspase-3) N2a (AID 665); conditions: N2a cells, luminescence, normalized: DMSO 0%, 10 µM staurosporine 100%; series mostly up to 92.2 µM;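 further: compound exposure lasted 16 h at 37 °C before readout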
How it was run: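 Caspase-3/7 activation, measured as increased luminescence from aminoluciferin release, is quantified in mouse N2a cells exposed to compounds for 16 h. Values are normalized to DMSO and 10 uM staurosporine, with AC50 derived by Hill modelling.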

[5] = Cellular Toxicity (caspase-3) Renal Proximal Tubule (AID 667); conditions: renal proximal tubule cells; series mostly up to 91.7 µM;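 further: cells exposed to compound for 16 hours at 37 °C before detection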
How it was run: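 Luminescent caspase 3/7 signal from peptide-aminoluciferin cleavage measures apoptosis in freshly isolated rat kidney proximal tubule cells after 16 h compound exposure. Concentration-response data are normalized to DMSO and 10 uM staurosporine, and AC50 values come from Hill equation fits.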

[6] = Cell Viability - LYMP2-001 (AID 921); conditions: LYMP2-001 lymphoblastoid cell viability; series mostly up to 92.2 µM; further: nearly all actives have a fitted effect of over 70% in size
How it was run: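 CellTiter-Glo luminescence (intracellular ATP) after 24 hr compound exposure at 37 C, 2500 lymphoblastoid cells/well in complete medium. AC50 fitted with standard Hill equation; tetraoctylammonium bromide positive control.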

[7] = MultiTox-Fluor Cytotoxicity Assay - LYMP1-002 - Live Cells (AID 955); conditions: LYMP1-002 lymphoblastoid live-cell protease fluorescence viability; series mostly up to 46.1 µM
How it was run: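 Cells were seeded at 2500 per well and incubated 5 hr. Compounds were then added for 16 hr at 37 C, followed by MultiTox-Fluor reagent for 60 min at room temperature and fluorescence reading of viable-cell protease signal.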

[8] = MultiTox-Fluor Cytotoxicity Assay - LYMP1-003 - Live Cells (AID 962); conditions: LYMP1-003 lymphoblastoid cells, MultiTox-Fluor live-cell protease fluorescence; series mostly up to 92.2 µM;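 further: cells exposed to compound for 16 hours at 37 °C; cytotoxic hits lower the live-cell protease signal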
How it was run: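 Acute cytotoxicity is scored as a drop in live-cell protease activity in human lymphoblastoid LYMP1-003 cells after 16 hr compound exposure at 37 C. AC50 values come from Hill-equation modelling of concentration-response data.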

[9] = Cell Viability - LYMP1-003 - Assay at 24 hr (AID 963); conditions: LYMP1-003 lymphoblastoid cell viability; series mostly up to 92.2 µM
How it was run: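 Cytotoxicity is scored as a concentration-dependent fall in ATP-linked luciferase signal in human lymphoblastoid LYMP1-003 cells treated 24 hr at 37 C in complete culture medium.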

[10] = Cell Viability - LYMP1-003 - Assay at 40 hr (AID 964); conditions: LYMP1-003 lymphoblastoid viability; series mostly up to 92.2 µM; further: nearly all actives have a fitted effect of over 60% in size
How it was run: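 Luminescent ATP signal (CellTiter-Glo) served as the viability read-out after 40 hr compound treatment of human lymphoblastoid LYMP1-003 cells at 37 C. Decreases in ATP were fitted with the Hill equation to give AC50.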

[11] = Cell Viability - LYMP2-017 (AID 972); conditions: LYMP2-017 lymphoblastoid cell viability; series mostly up to 92.2 µM; further: nearly all actives have a fitted effect of over 55% in size; further: potency means the concentration at half of the fitted maximal effect
How it was run: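 Cytotoxicity is scored as a concentration-dependent drop in cellular ATP in a human lymphoblastoid line after 24 hr treatment at 37 C. Values are AC50s from Hill-equation modelling.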

[12] = Cell Viability - LYMP2-021 (AID 974); conditions: LYMP2-021 lymphoblastoid cells viability; series mostly up to 92.2 µM;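 further: compound exposure lasts 24 hours at 37 °C; nearly all actives have a fitted effect of over 55% in size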
How it was run: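 Loss of cellular ATP, measured with a luciferase-based CellTiter-Glo readout, serves as the toxicity signal in human lymphoblastoid cells treated for 24 hours at 37 C. Potency is reported as AC50 from a standard Hill model.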

[13] = Cell Viability - LYMP2-025 (AID 976); conditions: LYMP2-025 lymphoblastoid cell viability; series mostly up to 92.2 µM
How it was run: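 Acute cytotoxicity is scored as a concentration-dependent fall in intracellular ATP, measured by luciferase luminescence, in human lymphoblastoid LYMP2-025 cells exposed to compound for 24 hours at 37 C. AC50 values come from standard Hill fits.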

[14] = Cell Viability - LYMP2-006 (AID 978); conditions: LYMP2-006 lymphoblastoid cell viability, qHTS; series mostly up to 92.2 µM; further: nearly all actives have a fitted effect of over 60% in size
How it was run: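 qHTS, 1536-well; 2500 cells/well, 5 hr 37 C; cpd 24 hr 37 C; CellTiter-Glo 30 min RT; luminescence. Tetraoctylammonium bromide pos. ctrl. AC50 via Hill eqn.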

[15] = Cell Viability - LYMP2-007 (AID 979); conditions: LYMP2-007 lymphoblastoid cell viability; series mostly up to 92.2 µM;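 further: cells exposed to compound for 24 h before reading; nearly all actives have a fitted effect of over 60% in size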; further: potency means the concentration at half of the fitted maximal effect
How it was run: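 Cells are seeded at 2500 per well and rested 5 hr. Compounds are then added over a concentration series for 24 hr at 37 C. CellTiter-Glo is added for 30 min at room temperature before luminescence reading.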

[16] = Cell Viability - LYMP2-014 (AID 983); conditions: LYMP2-014 lymphoblastoid cells, viability qHTS; series mostly up to 92.2 µM; further: nearly all actives have a fitted effect of over 50% in size
How it was run: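 Cells are plated at 2500/well and left 5 hr at 37 C. Compounds are added across a concentration range and incubated 24 hr at 37 C in complete medium. CellTiter-Glo is added, and luminescence is read after 30 min at room temperature.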

[17] = Cell Viability - LYMP2-016 (AID 984); conditions: LYMP2-016 lymphoblastoid cell viability, qHTS; series mostly up to 92.2 µM; further: nearly all actives have a fitted effect of over 55% in size
How it was run: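 qHTS, 1536-well: 2500 LYMP2-016 cells/well, 5 hr 37 C, compound added, 24 hr 37 C, CellTiter-Glo 30 min RT, luminescence. Tetraoctylammonium bromide positive control. AC50 via Hill fit.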

[18] = qHTS Assay for Identification of Small Molecule Inducers of Hypoxia Response (AID 2120; active means well fitted curve in the direction sought with a large enough effect in the signal ratio, with a control signal flat, not every such curve was filed as active; the % refers to the signal ratio); conditions: hypoxia response reporter cells, beta-lactamase ratio readout; series mostly up to 104 µM
How it was run: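 Cell-based qHTS for reporter induction: hypoxia response element controlled beta-lactamase in ME-180 cells. Compounds incubated 17 h at 37 degrees C; activity from blue/green (460/530 nm) ratio, inducers ranked by AC50.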

[19] = qHTS assay for small molecule agonists of the antioxidant response element (ARE) signaling pathway measured by Nrf2-dependant transcriptional activity - cell viability counter screen (AID 720653; active means well fitted curve in the direction sought with a large enough effect in the repeat runs; an effect the other way counts as inactive or inconclusive); conditions: ARE-bla HepG2 viability, CellTiter-Glo ATP luminescence, 16 h; active compounds read low
How it was run: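 Cytotoxicity counter screen: intracellular ATP quantified by CellTiter-Glo luminescence in the same ARE-bla HepG2 plates, after 16 h compound exposure and a 2 h beta-lactamase substrate step.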

[20] = qHTS assay for cell viability of HEK293 cells (AID 743288); conditions: ATP luminescence (CellTiter-Glo), 18 h, active compounds read low; further: nearly all actives have a fitted effect of over 50% in size
How it was run: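 ATP luminescence (CellTiter-Glo) reports metabolically competent cell number after parental HEK293 cells, 2,000/well, were treated with DMSO-dissolved compounds for 18 h at 37 C; reagent incubation 30 min, room temperature.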

| SMILES | Potency [1] [µM] | Potency [2] [µM] | outcome [3] | outcome [4] | outcome [5] | Potency [6] | outcome [7] | outcome [8] | outcome [9] | Potency [10] | Potency [11] | Potency [12] | Potency [13] | Potency [14] | Potency [15] | Potency [16] | Potency [17] | Potency [18] | max response [19] | max response [20] |
| --- | --- | --- | --- | --- | --- | --- | --- | --- | --- | --- | --- | --- | --- | --- | --- | --- | --- | --- | --- | --- |
| CCBr | > 92 | > 92 | inactive | inactive | inactive | inactive | inactive | inactive | inactive | inactive | inactive | inactive | inactive | inactive | inactive | inactive | inactive | inactive | -4.15% | -3.34% |
| Nc1ccc(Cc2ccc(N)cc2)cc1 | > 92 | > 92 | inactive | inactive | inactive |  | inactive | inactive | inactive | inactive | inactive | inactive | inactive | inactive | inactive | inactive | inactive | inactive | -0.954% and 9.87% | 9.53% and -1.85% |
| O=[N+]([O-])c1ccc(Cl)cc1 | > 92 | > 92 | inactive | inactive | inactive | inactive | inactive | inactive | inactive | inactive | inactive | inactive | inactive | inactive | inactive | inactive | inactive | inactive | -7.74% and 0.776% | 7.34% and -5.17% |
| COc1cc(-c2ccc(N)c(OC)c2)ccc1N | > 92 | > 92 | inactive | inactive | inactive | inactive | inactive | inactive | inactive | inactive | inactive | inactive | inactive | inactive | inactive | inactive | inactive | inactive | 19% and 0.28% and -8.23% | 15.2% and -15% and -5% |
| N#CCCC#N | > 92 | > 92 | inactive | inactive | inactive | inactive | inactive | inactive | inactive | inactive | inactive | inactive | inactive | inactive | inactive | inactive | inactive | inactive | 1.41% | -2.73% |
| CCC(Cl)[N+](=O)[O-] (stereo not drawn) | > 92 | > 92 | inactive | inactive | inactive | inactive | inactive | inactive | inactive | inactive | inactive | inactive | inactive | inactive | inactive | inactive | inactive | inactive | -4.85% | -3.51% |
| CC(C)Br | > 92 | > 92 | inactive | inactive | inactive | inactive | inactive | inactive | inactive | inactive | inactive | inactive | inactive | inactive | inactive | inactive | inactive | inactive | -6.22% | -0.407% |
| Nc1ccc([N+](=O)[O-])cc1N | > 92 | > 92 | inactive | inactive | inactive | inactive | inactive | inactive | inactive |  | inactive | inactive | inactive | inactive | inactive | inactive | inactive | inactive | 0.262% and -5.88% | 7.69% and 2.35% |
| c1ccc(N=NNc2ccccc2)cc1 | > 92 |  | inactive | inactive | inactive | inactive | inactive | inactive | inactive | inactive | inactive | inactive | inactive | inactive | inactive | inactive | inactive | inactive | -24.2% and -20.9% | 5.57% and -4.44% |
| N#CC(Br)Br | > 92 | > 92 | inactive | inactive | inactive | inactive | inactive | inactive | inactive | inactive | 39.8 µM (active) |  | inactive |  | 39.8 µM (active) |  | inactive | inactive | -8.42% | -22.9% |
| CC(C)(COCC1CO1)COCC1CO1 (stereo not drawn) | > 92 | > 92 | inactive | inactive | inactive | inactive | inactive | inactive | inactive | inactive | inactive | inactive | inactive | inactive | inactive | inactive | inactive | inactive | 1.11% | -5.18% |
| Nc1cc(Cl)ccc1O | > 92 | > 92 | inactive | inactive | inactive | inactive | inactive | inactive | inactive |  | inactive | inactive | inactive | inactive | inactive | inactive | inactive | inactive | -22.1% | -15.2% |
| CC(C)[N+](=O)[O-] | > 92 | > 92 | inactive | inactive | inactive | inactive | inactive | inactive | inactive | inactive | inactive | inactive | inactive | inactive | inactive | inactive | inactive | inactive | 1.53% | -8.31% |
